Screening data deposited in PubChem by National Center for Advancing Translational Sciences (NCATS).
Compounds with a hit are over-represented: about 12% of the library has one in this group of screens.
HP1b binding inh: HTS for Inhibitors of HP1-beta Chromodomain Interactions with Methylated Histone Tails | actives 0.56% (n = 390,000) | Potency, µM (highest dose often 114 µM), for inactives: at the highest dose activity change, negative = inhibition, actives largely listed as inhibitors | Chromobox protein homolog 1 (Homo sapiens), P83916 | AlphaScreen HP1-beta / biotin-H3K9me3 peptide binding; also: nearly all actives have a fitted effect of over 70% in size
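Compound inhibition of the preformed complex between 50 nM HP1-beta and 50 nM biotinylated H3K9me3 peptide was read by AlphaScreen. Buffer was PBS pH 7.4 with 0.01% Tween-20. Incubations ran 30 min at room temperature, with 10 ug/mL donor/acceptor beads.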
G9a inh: qHTS Assay for Inhibitors of Histone Lysine Methyltransferase G9a; actives 8.8% (n = 350,000); Potency, µM (series often up to 102 µM), for inactives: at the highest dose activity, negative = inhibition, usual class: inhibitors; G9a H3K9 monomethylation, AlphaScreen, 2 h; also: % is scaled to controls: 0 for no effect and ±100 for the full control effect; nearly all actives have a fitted effect of over 75% in size
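Chemiluminescent proximity detection of H3K9 monomethylation, read after 10 min bead incubation in the dark. Reaction: 20 nM G9a, 500 nM biotin-H3K9 peptide, 20 uM SAM cofactor, 2 h, room temperature, following 15 min enzyme-compound preincubation.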
Sfp PPTase inh: qHTS Assay for Inhibitors of Bacillus subtilis Sfp phosphopantetheinyl transferase (PPTase); Potency, µM, inactives show largest response in the series, negative = inhibition, most hits filed as inhibitors; Biochemical Sfp PPTase activity, qHTS; 4'-phosphopantetheinyl transferase ffp (Bacillus subtilis), Q9F4F7; actives 3.5% (n = 310,000);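 also: the enzyme is Sfp with the accession as filed and its product quenches rhodamine fluorescence; 0% = enzyme reaction without inhibitor and -100% = no enzyme wells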
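Fluorescence-quenching assay with 15 nM Sfp, 5 uM rhodamine-CoA and 12.5 uM BHQ-2-labelled ybbR peptide in pH 7.6 Hepes/MgCl2 buffer. Enzyme was pre-incubated with compound for 15 min at room temperature. Rate was taken from the 30-min fluorescence change (525/598 nm).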
BAZ2B block: qHTS Assay for Inhibitors of BAZ2B; Bromodomain adjacent to zinc finger domain protein 2B (Homo sapiens), Q9UIF8; AlphaScreen BAZ2B-H3K14Ac peptide displacement; Potency, µM (top dose mostly 114 µM), without a hit: at the top dose activity change, negative = inhibition, actives largely listed as inhibitors; actives 4.4% (n = 360,000); also: % is scaled to controls: 0 for no effect and ±100 for the full control effect; nearly all actives have a fitted effect of over 60% in size
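Compounds, titrated to a top concentration of 110 uM, were incubated 30 min at room temperature with preformed BAZ2B/acetyl-K14 H3 peptide complex (50 nM each). Proximity signal was measured by AlphaScreen after 20 min with beads.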
JMJD2A Tudor inh: qHTS Assay for Inhibitors of JMJD2A-Tudor Domain; AlphaScreen JMJD2A-Tudor / H3K4me3 peptide binding; Potency, µM (top dose mostly 114 µM), for the others: at the highest dose activity change, negative = inhibition, usual class: inhibitors; actives 4.4% (n = 390,000); also: % is scaled to controls: 0 for no effect and ±100 for the full control effect; nearly all actives have a fitted effect of over 50% in size
Starred values were filed as active, the others as inactive; u = inconclusive; x = no result given; ! = a repeat was not active; [ ] = remark or other dose. Calls follow the shape of the dose curve; as a rule, active = well fitted curve in the direction sought with a large enough effect; inconclusive = small, poorly fitted or top-dose-only effect, or another doubt; inactive = no such curve, though single readings can be large; an effect the other way counts as inactive or inconclusive. Potency is read from the fitted curve at half-maximal effect.

SMILES	HP1b binding inh	G9a inh	Sfp PPTase inh	BAZ2B block	JMJD2A Tudor inh
COC(=O)[C@H](CC(C)C)NC(=O)Cn1cnc2c(OCc3ccccc3)ncnc21	19%	x	x	x	-15%
O=C(CCc1nc2ccccc2c(=O)[nH]1)Nc1cc(Cl)ccc1N1CCCC1	35%	14µM*	x	6%	-7%
COc1cc(/C=N/c2oc(C)c(C)c2C#N)cc(Br)c1O	-18%	10µM*	-2%	u	u
COc1ccc(CNC(=O)c2sccc2C)cc1	20%	12%	-1%	2%	-11%
O=C(O)c1ccccc1-c1ccc(/C=C2\SC(=O)N(c3ccccc3)C2=O)o1	15%	7.1µM*	-15%	u	-15%
CS/C(N)=N/N=C/c1c(O)ccc2ccccc12	61%	11µM*	2%	-18%	-17%[11.4 µM]
O=C(COC(=O)CCCN=C1NS(=O)(=O)c2ccccc21)NC(=O)NC1CCCC1	21%	13%[59 µM]	8%	-9%	4%
CCC(=O)c1cc2c(cc1NC(=O)c1ccc(C)cc1)OCCO2	27%	-6%[59 µM]	6%	3%	-4%
COc1ccc(/C=N/N2C(C)CCCC2C)cc1O (centres undefined)	13%	5%[2.33 µM]	8%	9%	2%
NC(CCC(=O)NCS(=O)(=O)O)C(=O)O (centres undefined)	x	26%[12.7 µM]	50µM*	x	x
CCN1CCN(CCC(=O)Nc2ccccc2OC)CC1	2%	12%[59 µM]	23%	2%	-12%
S=C(NCc1ccco1)N1CCN(c2nc(-c3ccccc3)cs2)CC1	u	-8%	8%	-31%	-32%
CC(C)N(C(=O)CO/N=C/c1cccc([N+](=O)[O-])c1)C(C)C	30%	-22%	-4%	-18%	-12%
CCCCC(=O)NC(=S)NNC(=O)c1ccc(Cl)cc1Cl	44%	-136%[59 µM]	u	8%	u
CCOC(=O)N1CCc2c(sc(NC(=O)Cc3ccccc3)c2C(=O)c2ccc(OC)cc2)C1	7%	u	-12%	-35%	-31%
COc1cccc(NC(=O)CN(C)C(=O)CN2C(=O)NC(C)(c3ccc4ccccc4c3)C2=O)c1 (centres undefined)	9%	-49%[0.501 µM]	x	-6%	u
N[C@H](C(=O)O)[C@H](O)C(=O)O	x	15%[12.7 µM]	89µM*!	x	x
Cc1ccc(/C=N/NC(=S)N2CCOCC2)cc1	13%	28µM*	-8%	u	-34%
CCc1nnc(NC(=O)CN2CCN(c3cccc(OC)c3)CC2)s1	14%	14µM*	-7%	-10%	-23%
O=c1[nH]c2c(oc3ccccc32)c(=O)n1Cc1ccccc1	5%	23%	7%	1%	-14%
CCC(C)(C)n1nnnc1CN1CCC(NC(=O)c2ccccc2C)CC1	29%	-9%[59 µM]	14%	-2%	3%
S=C(NCc1ccccn1)Nc1ccc(Cl)c(Cl)c1	17%	x	-29%	-6%	-13%
C[C@@](N)(Cc1ccc(O)c(O)c1)C(=O)O	x	-27%[21.5 µM]	u	x	x
Nc1nnc(SCC(=O)Nc2cc(C(F)(F)F)ccc2N2CCOCC2)s1	24%	u	2%	-5%	-6%
O=C(C[n+]1cc(-c2ccc(Cl)cc2)n2c1CCC2)Nc1nc(-c2ccc(F)cc2)cs1	12%	u	45µM*	u	-30%
SMILES	HP1b binding inh	G9a inh	Sfp PPTase inh	BAZ2B block	JMJD2A Tudor inh
Cc1nnc(SCCC(=O)Nc2ccc(Cl)cc2)o1	13%	6%	20%	u	-5%
COCCCN=C1NN=C(c2cc(C)n(Cc3ccccc3Cl)c2C)CS1	u	28µM*	u	40µM*	u
CC1(C)Cc2nc(NCCN3CCOCC3)c(C#N)cc2CO1	29%	u	-2%	-2%	-8%
C/C(=N\Nc1nc2ccccc2[nH]1)c1ccc(Cl)s1	-11%	20µM*	-10%	u	u
CC(Oc1ccccc1)C(=O)OCC(=O)N1CC(=O)Nc2ccccc21 (centres undefined)	45%	10%	8%	-14%	1%
COc1ccc(/C=N/Nc2nnc(Cc3ccc(OC)c(OC)c3)c(=O)[nH]2)cc1	32%	u	-13%	u	-30%
NCCCC[C@@H]1NC(=O)[C@H](CCC(=O)O)NC(=O)c2cc([N+](=O)[O-])cc(I)c2OCC[C@@H](C(N)=O)NC1=O	-7%	32µM*	9%	u	u
CCn1cc(C(=O)Nc2ncccc2O)c(=O)c2cc(F)c(N3CCN(C(=O)c4ccco4)CC3)cc21	17%[57 µM]	-6%	20%	-8%	-13%
COC(=O)c1ccc(CSc2nnc(SCc3ccc(C(=O)OC)o3)s2)o1	6%	-38%[59 µM]	-15%	-5%	-15%
CC[C@]1(C(=O)OC)[C@H]2C(=O)N(Cc3ccccc3)C(=O)[C@H]2[C@H]2CN=C(SCC3CC3)N21	19%	x	x	x	79µM*
CCC(C)(C)NC(=O)C(OC(=O)c1ccco1)c1ccc(OC)cc1 (centres undefined)	23%	x	5%	2%	-10%
N#C/C(=C\c1ccncc1)c1nc2ccccc2c(=O)[nH]1	37%	25µM*	-18%	u	-8%
COc1ccc(C(c2nnnn2Cc2cccs2)N2CCN(c3ccc(F)cc3)CC2)cc1OC (centres undefined)	u	u	-3%	u	45µM*
CCCC(=O)Nc1nnc(C2CCCO2)s1 (centres undefined)	29%	13%[0.501 µM]	-24%	2%	u
O=[N+]([O-])c1cc(Cl)ccc1NCCNS(=O)(=O)c1ccccc1	3%	-3%[59 µM]	-6%	-33%	-12%
CCCC1(C(=O)OCC)NC(c2ccc(N(C)C)cc2)C2C(=O)N(c3ccccc3)C(=O)C21 (centres undefined)	4%	8.9µM*	12%	-38%	u
CN(O)/C=c1/ccc2c(n1)C(=O)C=CC=2	15%	10µM*	-9%	7.9µM*	20µM*
CCCOc1ccccc1N/C(=N/c1nc(C)cc(C)n1)NC(=O)Nc1ccc(Cl)cc1	44%	-2%[59 µM]	-22%	-14%	-1%
Cn1c(N=Nc2ccccc2)nc2ccccc21	u	u	u	50µM*	u
COc1ccc2oc(=O)c(-c3csc(Nc4ccc(O)cc4)n3)cc2c1	-16%	u	25µM*	u	-22%
Nc1nonc1/C(=N/O)N1CCN(CCO)CC1	70%	6%[59 µM]	21%	x	-5%[11.4 µM]
CCn1c(=O)n(CC)c2cc(N3CCCC3)c(NC(=O)c3ccc(C)cc3)cc21	-9%[57 µM]	56µM*	1%	u	u
CCNC(=O)N1c2ccc(OC)cc2C(C)=CC1(C)C	-3%	50µM*	-18%	u	-31%
CC(=C\c1ccccc1)/C=C1/SC(=S)N(CCC(=O)Nc2ccccn2)C1=O	x	40µM*	0%	u	x
